# Where a name gives a salt, the structure may show the parent alone.
# Test system: hN + hpA co-culture (H1 iNGN2 human neurons + human primary astrocytes)
# Test: presynaptic density (SYNAPSIN1 puncta per MAP2 neurite area), Z-score vs DMSO controls; higher = more presynaptic puncta (synapse-promoting)
# Conditions: 3 µM; 72 h
# 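Further: immunostained co-cultures imaged by high-content microscopy, Z-score per plate against mean and SD of 0.1% DMSO wells, compounds added on differentiation day 18, analysed day 21.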
row,Compound,presynaptic density (Z-score)
1,Cc1cc(Nc2ncc(Cl)c(Nc3ccccc3S(=O)(=O)C(C)C)n2)c(OC(C)C)cc1C1CCNCC1,0.147
2,Cc1cc2c(cc1CC(=O)c1sccc1S(=O)(=O)Nc1onc(C)c1Cl)OCO2 [Sitaxentan sodium],-0.569
3,FC(F)(F)c1ccc(/C=C/c2nc(COc3ccc(CCCCn4ccnn4)cc3)co2)cc1 [Mubritinib (TAK 165)],-3.36
4,CCNC(=O)c1noc(-c2cc(C(C)C)c(O)cc2O)c1-c1ccc(CN2CCOCC2)cc1,3.55
5,CCCS(=O)(=O)Nc1ccc(F)c(C(=O)c2c[nH]c3ncc(-c4ccc(Cl)cc4)cc23)c1F,-0.231
6,Oc1nc(-c2ccc(C(F)(F)F)cc2)nc2c1CSCC2,0.167
7,O=S(=O)(c1ccccc1)c1cnc2c(N3CCNCC3)cccc2c1,-0.943
8,COC1CCN(C(=O)c2cc(Cc3n[nH]c(=O)c4ccccc34)ccc2F)CC1,0.144
9,N#C[C@@H]1CCCN1C(=O)CNC12CC3CC(CC(O)(C3)C1)C2 [Vildagliptin (LAF-237)],0.854
10,COCCCC/C(=N\OCCN)c1ccc(C(F)(F)F)cc1 [Fluvoxamine maleate],-0.239
11,COc1cc(F)c(F)c(Nc2ccc(I)cc2F)c1NS(=O)(=O)C1(CC(O)CO)CC1 (centres undefined) [Refametinib (RDEA119],0.433
12,O=C1[C@H](Cc2ccc(O)cc2)N2C(=O)CCN(C(=O)NCc3ccccc3)[C@H]2CN1Cc1cccc2ccccc12,-0.969
13,NC(=O)Nc1cc(-c2cccc(F)c2)sc1C(=O)N[C@H]1CCCNC1,0.58
14,Cc1ccc(C(=O)N(CCCN)[C@@H](c2oc3cc(Cl)ccc3c(=O)c2Cc2ccccc2)C(C)C)cc1,-3.49
15,CCCc1nc2c(C)cc(-c3nc4ccccc4n3C)cc2n1Cc1ccc(-c2ccccc2C(=O)O)cc1,-0.154
16,C[C@H](NCc1ccc(OCc2cccc(F)c2)cc1)C(N)=O [Safinamide Mesylate],-0.055
17,O=C(Nc1cccc(Cl)c1)c1ccccn1,0.851
18,COc1ccc2cccc(CCNC(C)=O)c2c1 [Agomelatine],-0.284
19,OCCn1cc(-c2cnc3nnn(Cc4ccc5ncccc5c4)c3n2)cn1,-0.173
20,NC(=O)c1cccc(-c2cc(Nc3ccc(OC(F)(F)F)cc3)ncn2)c1,-1.31

row,Compound,presynaptic density (Z-score)
1,CCOC(=O)C1=C(COCCN)NC(C)=C(C(=O)OC)C1c1ccccc1Cl (centres undefined),-1.97
2,COc1ccc(-c2nc3cc(C4=NNC(=O)CC4C)ccc3[nH]2)cc1 (centres undefined) [Pimobendan],-0.704
3,Cc1ccc([C@@H]2O[C@H](CO)[C@@H](O)[C@H](O)[C@H]2O)cc1Cc1ccc(-c2ccc(F)cc2)s1 [Canagliflozin],-0.473
4,O=C(C[S+]([O-])Cc1ccco1)NC/C=C\COc1cc(CN2CCCCC2)ccn1 (centres undefined) [Lafutidine],-0.624
5,N#Cc1c(O)c2c(-c3ccc(-c4ccccc4O)cc3)csc2[nH]c1=O,-1.26
6,CC(C)(C)c1nc(-c2cccc(NS(=O)(=O)c3c(F)cccc3F)c2F)c(-c2ccnc(N)n2)s1,0.941
7,O=c1cc(-c2cccc3c2Sc2ccccc2S3)oc(N2CCOCC2)c1,-0.963
8,COC(=O)CCSCc1ccc(-c2onc(C)c2NC(=O)OC(C)c2ccccc2Cl)cc1 (centres undefined),-0.843
9,C=C1C(=O)OC2C=C(C)CCC=C(C)CCC12 (centres undefined),0.309
10,CN1CCC[C@@H]1CCO[C@](C)(c1ccccc1)c1ccc(Cl)cc1 [Clemastine],-0.781
11,CCCCN1CCCCC1C(=O)Nc1c(C)cccc1C (centres undefined) [Bupivacaine HCl],-0.239
12,O=C(c1ccc(F)cc1)N1CCCC(c2nc(-c3ccc(F)cc3)no2)C1 (centres undefined),-0.851
13,O=C(Nc1cccc(Cl)c1)Nc1ncc(CCNc2ncnc3ccsc23)s1 [SNS-314 Mesylate],-0.232
14,O=C(/C=C/c1cccc(S(=O)(=O)Nc2ccccc2)c1)NO [Belinostat(PXD101)],2.26
15,COc1cc(OC2CCN(C)CC2)ccc1Nc1ncc2c(n1)n(C1CCCC1)c(=O)n2C,-0.583
16,NC(=O)Nc1sc(-c2ccc(F)cc2)cc1C(N)=O,-1.69
17,Cc1cccc(-c2nn3c(c2-c2ccnc4ccc(C(N)=O)cc24)CCC3)n1,0.336
18,COc1ccnc2[nH]cc(C(=O)C(=O)N3CCN(C(=O)c4ccccc4)C[C@H]3C)c12,0.386
19,CCOC(=O)NCCCC(=O)NCCc1ccccc1,-0.656

# Source: the supplement of paper PMC10121225
